Results filed as inconclusive are left out. Calls of active or inactive are those of the source. The call rests on the fitted dose curve; in most records, active means well fitted curve in the direction sought with a large enough effect; inconclusive means small, poorly fitted or top-dose-only effect, or another doubt; inactive means no such curve, though single readings can be large; an effect the other way counts as inactive or inconclusive.
Experiment: qHTS Screen of the MIPE 4.0 Collection Against Ewings Sarcoma (TC32) (AID 1259256); further: nearly all actives have a fitted effect of over 45% in size
Conditions: TC32 Ewing sarcoma viability, CellTiter-Glo, 48 h; series mostly up to 45.8 µM
In short: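 Log-phase cells in RPMI with 5% FBS attached for 4 h, then received compounds as a titration for 48 h at 37C, 5% CO2. Viability was read by CellTiter-Glo luminescence and normalized to DMSO and no-cell wells.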
For `CNC(=O)c1ccc(N2C(=S)N(c3cnc(C#N)c(C(F)(F)F)c3)C(=O)C23CCC3)cc1F`, the Potency was 8.33 µM (active). For `C[C@]12CC[C@H](O)CC1=CCC1C2CC[C@]2(C)C(n3cnc4ccccc43)=CCC12` (stereo not given in full), the Potency was “inactive”. For `Cn1cc(-c2ccncc2)c(-c2ccc(OCc3ccc4ccccc4n3)cc2)n1`, the Potency was 16.6 µM (active). With `O=C(O)C1(Cc2cccc(Nc3nccs3)n2)CCC(Oc2cccc(Cl)c2F)CC1` (stereo not given) the Potency was 0.372 µM (active). With `C=CC(=O)Nc1cccc(Oc2nc(Nc3ccc(N4CCN(C)CC4)cc3OC)ncc2Cl)c1` the Potency was 0.0148 µM (active). For `COC(=O)C[C@](O)(CCCC(C)(C)O)C(=O)O[C@@H]1C(OC)=C[C@]23CCCN2CCc2cc4c(cc2[C@H]13)OCO4`, the Potency was “inactive”. For `CCOc1cc2ncc(C#N)c(Nc3ccc(F)c(Cl)c3)c2cc1NC(=O)C=CCN(C)C`, the Potency was 0.132 µM (active). For `Cc1[nH]c2ccccc2c1CCNCc1ccc(C=CC(=O)NO)cc1`, the Potency was 0.0469 µM (active). With `CC(C)(C)c1cnc(CSc2cnc(NC(=O)C3CCNCC3)s2)o1` the Potency was 0.148 µM (active). In the case of `CC(=O)SC[C@@H](C)C(=O)N1CCC[C@H]1C(=O)N[C@@H](Cc1ccccc1)C(=O)O`, the Potency is reported as “inactive”. For `COc1cccc2c(NCc3ccccc3)nc(-n3c(N)nc4ccccc43)nc12`, the Potency was 10.5 µM (active). In the case of `CCC[C@H](NC(=O)C(C#N)=Cc1cccc(Br)n1)c1ccccc1`, the Potency is reported as 7.43 µM (active). For `O=C(C=Cc1c(C(=O)O)[nH]c2cc(Cl)cc(Cl)c12)Nc1ccccc1`, the Potency was “inactive”. For `COc1ccc(OC)c(-c2nnc3ccc(-c4ccc(OC)c(O[C@@H]5CCOC5)c4)nn23)c1`, the Potency was 16.6 µM (active). With `COC(=O)Nc1nc2ccc(C(=O)c3ccc(F)cc3)cc2[nH]1` the Potency was 0.372 µM (active). With `Cc1ccc(NC(=O)C2(c3ccc4c(c3)OC(F)(F)O4)CC2)nc1-c1cccc(C(=O)O)c1` the Potency was 0.0526 µM (active).

Experiment: Identifying Small Molecule Inhibitors of Pancreatic Cancer Stem Cells (A2780, Spheroid) (AID 1259357);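 further: spheroids pre-formed over 14 days in stem cell medium on hydrogel; compound exposure lasted 48 h before the ATP luminescence read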
Conditions: Potency: A2780 spheroid viability; series mostly up to 46.1 µM
In short: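 Viability is scored by CellTiter-Glo luminescence 48 h after dosing, expressed as percent activity against vehicle and no-cell references. Spheroid formats rely on cells cultured 14 days in stem cell media beforehand.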
With `Nc1cc(C(F)(F)F)c(-c2cc(N3CCOCC3)nc(N3CCOCC3)n2)cn1` the Potency was 1.48 µM (active). In the case of `CC1(C)CCC(c2ccc(Cl)cc2)=C(CN2CCN(c3ccc(C(=O)NS(=O)(=O)c4ccc(N[C@H](CCN5CCOCC5)CSc5ccccc5)c(S(=O)(=O)C(F)(F)F)c4)cc3)CC2)C1`, the Potency is reported as 20.9 µM (active). With `C[C@]1(CO)CN(c2cc(C(=O)Nc3ccc4c(c3)-c3c(c(C(N)=O)nn3-c3ccc(F)cc3)CC4)c(Cl)cn2)C[C@@]1(C)CO` the Potency was “inactive”. In the case of `Nc1ccc(C(=O)c2cc3c(ccc4ccccc43)[nH]2)cc1`, the Potency is reported as 2.09 µM (active). For `O=C(C=Cc1c(C(=O)O)[nH]c2cc(Cl)cc(Cl)c12)Nc1ccccc1`, the Potency was “inactive”.

Experiment: Identifying Small Molecule Inhibitors of Pancreatic Cancer Stem Cells (SN12C, Adherent) (AID 1259358);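 further: cell survival measured after 48 h of compound exposure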
Conditions: viability/growth inhibition; series mostly up to 46.1 µM
In short: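 Spheroids grown 14 days in stem cell media on hydrogel-coated nonadherent plates; 2D lines seeded directly. Compounds added after 4 h attachment, 48 h at 37C, 5% CO2; CellTiter-Glo luminescence normalized to DMSO (no inhibition) and no-cell wells (full inhibition).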
For `CCCCc1nc2cc(C=CC(=O)NO)ccc2n1CCN(CC)CC`, the Potency was 2.96 µM (active). In the case of `COc1cc2ncnc(Nc3ccc(F)c(Cl)c3)c2cc1NC(=O)C=CCN1CCCCC1`, the Potency is reported as 20.9 µM (active). In the case of `C[C@]1(CO)CN(c2cc(C(=O)Nc3ccc4c(c3)-c3c(c(C(N)=O)nn3-c3ccc(F)cc3)CC4)c(Cl)cn2)C[C@@]1(C)CO`, the Potency is reported as 16.6 µM (active). For `Nc1ccc(C(=O)c2cc3c(ccc4ccccc43)[nH]2)cc1`, the Potency was “inactive”. For `Cn1c(=O)n(-c2ccc(C(C)(C)C#N)cc2)c2c3cc(-c4cnc5ccccc5c4)ccc3ncc21`, the Potency was 0.0743 µM (active). In the case of `CN1CCC(CNc2ccc3ncc(-c4cccc(OC(F)(F)F)c4)n3n2)CC1`, the Potency is reported as 20.9 µM (active). With `Cc1cc(Nc2cc(N3CCN(C)CC3)nc(Sc3ccc(NC(=O)C4CC4)cc3)n2)n[nH]1` the Potency was 20.9 µM (active). With `C=CC(=O)Nc1cccc(Oc2nc(Nc3ccc(N4CCN(C)CC4)cc3OC)ncc2Cl)c1` the Potency was 23.5 µM (active). With `CCOc1cc2ncc(C#N)c(Nc3ccc(F)c(Cl)c3)c2cc1NC(=O)C=CCN(C)C` the Potency was 0.209 µM (active). With `Cc1[nH]c2ccccc2c1CCNCc1ccc(C=CC(=O)NO)cc1` the Potency was 0.235 µM (active). In the case of `CC(=O)SC[C@@H](C)C(=O)N1CCC[C@H]1C(=O)N[C@@H](Cc1ccccc1)C(=O)O`, the Potency is reported as “inactive”. For `CCN1CCN(Cc2ccc(-c3cc4c(N[C@H](C)c5ccccc5)ncnc4[nH]3)cc2)CC1`, the Potency was 23.5 µM (active). With `O=C(C=Cc1c(C(=O)O)[nH]c2cc(Cl)cc(Cl)c12)Nc1ccccc1` the Potency was “inactive”. In the case of `COc1ccc(OC)c(-c2nnc3ccc(-c4ccc(OC)c(O[C@@H]5CCOC5)c4)nn23)c1`, the Potency is reported as 20.9 µM (active).

Source: PubChem BioAssay (NCATS)
Potency means the concentration at half of the fitted maximal effect.
